CCHF vOTU inh-1 = CCHFV vOTU protease inhibitors, primary screen, biochemical, Pep-AMC substrate, fluorescence | Crimean-Congo hemorrhagic fever virus L polyprotein viral ovarian tumor (vOTU) protease … | inhibition, % at 11.5 µM | 370,000 tested, 0.55% active | AID 651958, 2012
Vc quorum ag = inducers of Vibrio cholerae quorum light production without autoinducers, primary screen, BH1578 luxS cqsA deficient, single point; V. cholerae BH1578 lux reporter, luminescence, 6 h; 350,000 tested, 0.16% active; activation, % at 18.7 µM; in the data active means activation mostly above about 9.7%, no sharp cut-off
FBA Mtb inh = Mtb FBA enzyme inhibitors, primary screen, biochemical, fluorescence, strain H37Rv. 360,000 tested, 2.3% active. purified M. tuberculosis FBA, fluorescence read-out. Fructose-bisphosphate aldolase (Mycobacterium tuberculosis (strain ATCC 25618 / H37Rv)), …. inhibition, % at 1 µM. AID 588726, 2011; in the data active means inhibition above about 27%
Target sequence (P9WQA3 whole entry, looked up): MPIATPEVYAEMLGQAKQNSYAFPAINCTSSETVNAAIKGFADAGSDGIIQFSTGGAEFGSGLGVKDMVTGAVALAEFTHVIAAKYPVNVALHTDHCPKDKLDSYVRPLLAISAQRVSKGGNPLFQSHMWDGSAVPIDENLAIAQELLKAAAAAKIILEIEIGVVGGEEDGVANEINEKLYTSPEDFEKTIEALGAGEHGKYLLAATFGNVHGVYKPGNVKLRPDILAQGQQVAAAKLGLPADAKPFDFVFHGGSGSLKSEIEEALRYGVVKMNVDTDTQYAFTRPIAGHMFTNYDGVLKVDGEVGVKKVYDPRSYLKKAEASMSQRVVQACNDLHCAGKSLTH
GDH-TPI counter = GDH-TPI coupling enzyme inhibitors, primary screen, artefact control for M. tuberculosis FBA inhibitor project, biochemical, absorbance, full deck; GDH-TPI coupled enzyme counterscreen, NADH absorbance; inhibition, % at 4.8 µM; 360,000 tested, 1.2% active
CCHF vOTU inh-2 = CCHFV vOTU protease inhibitors, confirmation, biochemical, Pep-AMC substrate, fluorescence; Recombinant CCHFV vOTU; shares compounds with CCHF vOTU inh-1; 1,900 tested, 17% active; AID 686976, 2013; inhibition, % at 11.5 µM
Large screens that a line does not name were inactive (follow-up assays come after a bar, where shown). Only some compounds are listed: those with a hit (about 3.9% of all), similar ones and a draw of the others. Unless noted, no stated cut-off is given here; in the data, active means inhibition above about 30%; inactive means the rest.

CC(/C=N/NC(=O)c1ccc(Br)cc1)=C\c1ccccc1	none
O=C(/C(=C/c1ccc(Cl)cc1)c1nc2ccccc2[nH]1)c1ccccc1	none
COC(=O)c1ccccc1-c1ccc(C(c2c(C)[nH][nH]c2=O)c2c(C)[nH][nH]c2=O)o1	CCHF vOTU inh-1 43.3 | CCHF vOTU inh-2 inactive
CN(C)c1oc(-c2ccccc2Cl)nc1P(=O)(c1ccccc1)c1ccccc1	none
O=S(=O)(Nc1cc2nc3ccccc3nc2n1Cc1ccccc1)c1ccc(Cl)cc1	CCHF vOTU inh-1 111.3 | CCHF vOTU inh-2 67.2
COc1ccc(NC(=S)N(CCC(C)C)C2CCN(C(C)=O)CC2)cc1	none
O=C(COC(=O)c1ccc([N+](=O)[O-])s1)Nc1cccc(S(=O)(=O)NC2=NCCCCC2)c1	CCHF vOTU inh-1 57.7 | CCHF vOTU inh-2 35.3
NC(=NCCc1ccc(Cl)cc1)NS(=O)(=O)c1ccccc1	none
CN1CCc2c(sc3c2c(=O)n(-c2ccccc2)c2nnc(SCc4ccccc4)n32)C1	CCHF vOTU inh-1 31.0 | CCHF vOTU inh-2 inactive
COc1ccc(C2C(C#N)=C(N)Oc3c2c(C)nn3-c2ccccc2)cc1Cn1nc(C)c([N+](=O)[O-])c1C (stereo not given)	none
CNc1ccc2oc(C[C@H]3O[C@@]4(CC[C@H]3C)O[C@H]([C@H](C)C(=O)c3ccc[nH]3)[C@H](C)C[C@H]4C)nc2c1C(=O)O	CCHF vOTU inh-1 53.5 | CCHF vOTU inh-2 inactive
CC(=O)Nc1ccc(-c2ccnc3c2CC(C)(C(=O)Nc2ccc(Cl)c(C(F)(F)F)c2)O3)cc1 (stereo not given)	none
C[C@H](CO)N1C[C@H](C)[C@H](CN(C)C(=O)c2ccncc2)OCc2cnnn2CCCC1=O	none
O=C(COC(=O)C1=COCCO1)Nc1ccc(Cl)cn1	none
CN1CCN(CC#CC2(O)CCCCC2)CC1	none
O=C(OCc1nnc(-c2ccccc2)o1)c1cc(S(=O)(=O)N2CCOCC2)ccc1F	none
Nc1nc(-c2ccc3c(c2)CCCC3)cs1	none
Nc1ccc2nc(-c3cccc(-c4nc5ccc(N)cc5[nH]4)c3)[nH]c2c1	none
CC1(Cc2cccc(C(F)(F)F)c2)C(=O)Nc2ccc(-c3ccc(F)c(Cl)c3)cc21 (stereo not given)	CCHF vOTU inh-1 32 | CCHF vOTU inh-2 inactive
CN(C)CCCNc1cc(O)c2ncccc2c1	CCHF vOTU inh-1 92.4 | CCHF vOTU inh-2 94.2
O=C(COC(=O)c1ccccc1OCc1ccccc1Cl)NC1CCS(=O)(=O)C1 (stereo not given)	none
CCCN(C(=O)Cc1nc(N)n[nH]1)C1(C(=O)Nc2c(C)cccc2C)CCCCC1	CCHF vOTU inh-1 39 | CCHF vOTU inh-2 inactive
CC(=O)Nc1ccc(-c2ccnc3c2CC(C(=O)NCc2ccccc2)O3)cc1 (stereo not given)	none
O=C(O)c1ccc(N/N=C/c2ccc(-c3ccc(Br)cc3)o2)cc1	CCHF vOTU inh-1 33.1 | CCHF vOTU inh-2 inactive
COc1ccc(N2C(=O)[C@@H]3[C@H](C2=O)[C@H]2c4ccccc4C=CN2[C@@H]3C(C)=O)cc1	CCHF vOTU inh-1 92.0 | CCHF vOTU inh-2 92.0
CC(C(=O)N1CCc2ccccc21)N(C)CC(=O)Nc1cccc(F)c1 (stereo not given)	none
COc1cc(C=Nn2c(-c3cc(-c4ccccc4)n[nH]3)n[nH]c2=S)ccc1OC(C)=O	CCHF vOTU inh-1 30 (no result: Vc quorum ag, FBA Mtb inh, GDH-TPI counter) | CCHF vOTU inh-2 inactive
CCOC(=O)c1ccc(N2C(=O)c3n[nH]c(-c4ccco4)c3C2c2cccc([N+](=O)[O-])c2)cc1 (stereo not given)	CCHF vOTU inh-1 35.7 | CCHF vOTU inh-2 inactive
COc1ccc(OCC(=O)NNC(=O)C(=O)Nc2cc(OC)ccc2OC)cc1	CCHF vOTU inh-1 34.8 | CCHF vOTU inh-2 inactive
CC(=O)c1cccc(NC(=O)Cn2cnc(S(=O)(=O)N3CCC(C)CC3)c2)c1	none (no result: CCHF vOTU inh-1)
O=C(O)CN1C(=O)/C(=C\c2ccccc2OCc2ccc(F)cc2)SC1=S	CCHF vOTU inh-1 35 | CCHF vOTU inh-2 inactive
COc1ccc2nc(Cl)c(C=O)c(N3CCOCC3)c2c1	none
Nc1ccc(N=Nc2ccc(O)cc2)c(N)n1	CCHF vOTU inh-1 38.4 | CCHF vOTU inh-2 inactive

Screening results deposited in PubChem by several laboratories.
